Records with an inconclusive call do not appear. Activity calls are given as the source filed them. The call rests on the fitted dose curve; in most records, active means well fitted curve in the direction sought with a large enough effect; inconclusive means small, poorly fitted or top-dose-only effect, or effect the other way, or another doubt; inactive means no such curve, though single readings can be large or run the other way.
Assay: qHTS Assay for Identifying a Potential Treatment of Ataxia-Telangiectasia: Secondary assay (no NCS) SAR for Probe
Conditions: F2112 A-T fibroblasts, pKAP1 AlphaLISA; series mostly up to 76.9 µM
Excerpt: NIH Chemical Genomics Center [NCGC] NIH Molecular Libraries Probe Centers Network [MLPCN] MLPCN Grant: MH089030-01 Assay Submitter (PI): Wei Zheng and Yosef Shiloh Ataxia-telangiectasia (A-T) is a devastating and progressive disease for which, there is no cure. Although A-T is a multisystem disease, it is stereotyped characterized by its neurological symptoms such as truncal ataxia, due to cerebellar cortical degeneration of the Purkinje and granule cells. Other symptoms of A-T are telangiectasias (dilated blood vessels), primary immunodeficiency, marked sensitivity to ionizing radiation (IR), chromosomal instability and predisposition to cancer. The underlying genetic cause of A-T is null mutations in the ATM (A-T mutated) gene. ATM is a nuclear serine/threonine kinase that functions as a master regulator of the cellular responses to double strand breaks (DSBs) in the DNA. Upon activation by DSBs, ATM phosphorylates a plethora of downstream targets, including KAP-1 on Ser82452. […] To screen for small molecules that will compensate for the loss of ATM in cells derived from A-T patients, we monitored KAP-1 phosphorylation as a readout for ATM-like activity using an AlphaLISA assay. […]
qHTS Assay Protocol: Step,Parameter,Value,Description 1. […] Readout, EnVision, EnVision plate reader. […] EnVision protocol for 1536-well AlphaScreen read (30ms excitation, 100ms read), about 10 min/plate.

In the case of `CC(=O)c1c(O)c(C)c(O)c(Cc2c(O)c3c(c(C(=O)/C=C/c4ccccc4)c2O)OC(C)(C)C=C3)c1O`, the outcome is reported as “inactive”.
